A selection: hits, their analogues and other compounds. The true share with any hit is near 2.4%.
Pol beta inh = qHTS Assay for Inhibitors of DNA Polymerase Beta; P06746; Potency, µM (titrated, usually from 114 µM), most hits filed as inhibitors; AID 485314, 2010; Pol beta primer extension/strand displacement, fluorescence kinetic; 340,000 compounds, 1.3% hits
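Pol beta (10 nM) was preincubated with compound for 15 min at room temperature. The reaction was then started with 50 nM substrate and read immediately and after a further 10 min at room temperature.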
Pol kappa inh = qHTS for Inhibitors of Polymerase Kappa; DNA polymerase kappa (Homo sapiens), Q9UBT6; purified Pol kappa, fluorescent DNA synthesis assay, 10 min; Potency, µM (top dose mostly 107 µM), usual class: inhibitors; 400,000 compounds, 0.53% hits
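Kinetic fluorescence screen: compound preincubated 15 min RT with 10 nM enzyme; 50 nM substrate (final) initiates; reads at 0/10 min.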
FEN1 inh = qHTS Assay for the Inhibitors of Human Flap endonuclease 1 (FEN1); P39748; Recombinant FEN1 flap cleavage, fluorescence, 15 min; Potency, µM (series often up to 114 µM), usual class: inhibitors; 390,000 compounds, 0.35% hits; AID 588795, 2011; note: nearly all actives have a fitted effect of over 65% in size
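Compounds are tested as a concentration series against 10 nM FEN1; after a 15 min room-temperature preincubation, 50 nM substrate starts cleavage, with plate reads at 0 and 15 min. Normalized responses are fitted by a Hill equation.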
Pol iota inh = qHTS for Inhibitors of Polymerase Iota; DNA polymerase iota (Homo sapiens), Q9UNA4; Pol iota fluorescent replication assay, 10 min; Potency, µM (highest dose often 115 µM), actives largely listed as inhibitors; 390,000 compounds, 1% hits; AID 588590, 2011
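Fluorescent replication assay read twice, at 0 min and 10 min after adding 50 nM (final) substrate. Enzyme (10 nM) and compounds were first incubated 15 min at room temperature; enzyme-free buffer wells were negative controls.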
POLH inh = qHTS for Inhibitors of Polymerase Eta | Potency, µM (highest dose often 114 µM), usual class: inhibitors | DNA polymerase eta (Homo sapiens), Q9Y253 | recombinant Pol eta, fluorescent DNA replication assay | AID 588591, 2011 | 390,000 compounds, 1.2% hits
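Pol eta at 10 nM preincubated with compounds 15 min at room temperature; reaction started with fluorescent substrate (50 nM final) and read kinetically at 0 and 10 min.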
WRN inhibitor = qHTS for Inhibitors of WRN Helicase. Bifunctional 3'-5' exonuclease/ATP-dependent helicase WRN (Homo sapiens), Q14191. WRN helicase unwinding, fluorescent forked duplex, kinetic. Potency, µM (doses to about 114 µM), usual class: inhibitors. 360,000 compounds, 0.46% hits; note: nearly all actives have a fitted effect of over 55% in size
Target sequence (Q14191 whole entry, looked up): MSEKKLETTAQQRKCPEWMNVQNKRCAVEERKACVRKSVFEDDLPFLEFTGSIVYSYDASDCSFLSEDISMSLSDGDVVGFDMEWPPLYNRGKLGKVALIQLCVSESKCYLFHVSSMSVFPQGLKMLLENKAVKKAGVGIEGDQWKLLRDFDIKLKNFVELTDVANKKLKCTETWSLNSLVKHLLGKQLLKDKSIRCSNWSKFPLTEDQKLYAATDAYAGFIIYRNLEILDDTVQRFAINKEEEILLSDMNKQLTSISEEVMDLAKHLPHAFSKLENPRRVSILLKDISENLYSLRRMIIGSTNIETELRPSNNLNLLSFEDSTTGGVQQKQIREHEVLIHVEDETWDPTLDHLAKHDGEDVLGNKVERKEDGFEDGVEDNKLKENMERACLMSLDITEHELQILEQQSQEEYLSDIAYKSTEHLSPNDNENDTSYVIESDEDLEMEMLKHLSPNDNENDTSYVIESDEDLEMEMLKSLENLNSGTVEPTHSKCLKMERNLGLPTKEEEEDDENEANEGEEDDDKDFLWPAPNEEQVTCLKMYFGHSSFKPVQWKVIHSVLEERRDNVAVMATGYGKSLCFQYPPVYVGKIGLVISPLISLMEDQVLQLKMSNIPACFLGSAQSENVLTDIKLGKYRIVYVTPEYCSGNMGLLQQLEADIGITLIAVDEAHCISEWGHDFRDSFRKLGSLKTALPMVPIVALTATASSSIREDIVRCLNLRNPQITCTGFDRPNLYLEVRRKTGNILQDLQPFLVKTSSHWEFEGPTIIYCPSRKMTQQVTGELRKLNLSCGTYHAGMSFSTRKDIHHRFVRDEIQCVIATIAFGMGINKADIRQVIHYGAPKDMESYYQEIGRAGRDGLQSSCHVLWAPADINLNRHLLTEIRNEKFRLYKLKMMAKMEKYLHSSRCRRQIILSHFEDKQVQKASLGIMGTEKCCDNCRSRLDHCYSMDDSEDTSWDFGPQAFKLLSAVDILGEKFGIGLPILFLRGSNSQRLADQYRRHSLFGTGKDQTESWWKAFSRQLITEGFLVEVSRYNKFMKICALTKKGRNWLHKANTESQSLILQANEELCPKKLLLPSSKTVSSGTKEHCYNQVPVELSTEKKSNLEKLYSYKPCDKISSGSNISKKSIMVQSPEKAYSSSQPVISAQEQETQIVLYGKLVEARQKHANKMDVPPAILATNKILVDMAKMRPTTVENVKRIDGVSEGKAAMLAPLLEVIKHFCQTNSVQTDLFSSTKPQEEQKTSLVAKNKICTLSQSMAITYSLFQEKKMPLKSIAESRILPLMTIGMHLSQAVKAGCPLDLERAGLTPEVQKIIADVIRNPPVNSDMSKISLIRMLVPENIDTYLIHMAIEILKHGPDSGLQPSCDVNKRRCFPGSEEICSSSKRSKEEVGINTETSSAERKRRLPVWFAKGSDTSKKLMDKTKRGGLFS
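Primary qHTS, 1536-well format. 20 nM WRN + compound, 15 min RT; start with 100 nM forked fluorophore/quencher duplex, 2 mM ATP (final); kinetic read ex 525/em 598 nm.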
Of the large screens only hits and unclear results are named; the others gave an inactive call. Calls come from the whole dose curve; as a rule, active = well fitted curve in the direction sought with a large enough effect; inconclusive = small, poorly fitted or top-dose-only effect, or another doubt; inactive = no such curve, though single readings can be large; an effect the other way counts as inactive or inconclusive.

CCCC1=NN2C(=N)/C(=C\c3ccc(OCCOc4ccc(NC(C)=O)cc4)c(OC)c3)C(=O)N=C2S1	Pol beta inh inconclusive, POLH inh 79.4µM
CO/N=C(\C(=O)N[C@@H]1C(=O)N2C(C(=O)O)=C(CSc3nc(=O)c(O)nn3C)CSC12)c1csc(N)n1 (stereo not given in full)	Pol beta inh 14µM, Pol kappa inh inconclusive, Pol iota inh 25µM, POLH inh 11µM (no result: FEN1 inh, WRN inhibitor)
O=c1/c(=C\c2cc([N+](=O)[O-])cc([N+](=O)[O-])c2O)sc2nc3ccccc3n12	Pol beta inh 17.8µM, Pol kappa inh inconclusive, FEN1 inh 56.2µM, Pol iota inh inconclusive, POLH inh inconclusive, WRN inhibitor 35.5µM
CCOc1ccc(CN2CCN(c3ncnc4scc(-c5ccccc5)c34)CC2)cc1	none
CC/C=C\C/C=C\C/C=C\CCCCCCCCCCCC(=O)O	none (no result: Pol beta inh, FEN1 inh, Pol iota inh, POLH inh, WRN inhibitor)
CSCC[C@H](N)C(=O)N[C@@H](CCCN=C(N)N)C(=O)N[C@@H](CC(C)C)C(=O)N[C@@H](Cc1ccccc1)C(=O)N[C@H](C(=O)O)C(C)C	none (no result: Pol beta inh, FEN1 inh, Pol iota inh, POLH inh, WRN inhibitor)
COc1ccc(/C=N/NC(=O)c2ccc(Cl)cc2)cc1Cn1cc(Cl)cn1	Pol beta inh 20µM, Pol kappa inh inconclusive, Pol iota inh 79.4µM
COc1ccc(/C=N\NC(=O)c2cc(O)c(O)c(O)c2)cc1CN1CCN(c2ccc(F)cc2)CC1	Pol beta inh inconclusive, Pol kappa inh inconclusive, FEN1 inh 14.1µM, POLH inh inconclusive
CCc1ccc(NS(=O)(=O)c2ccc3[nH]cc(C(=O)NCCCOC(C)C)c(=O)c3c2)cc1	Pol beta inh 40µM, Pol kappa inh inconclusive, Pol iota inh inconclusive, POLH inh inconclusive (no result: WRN inhibitor)
O=c1[nH]c(S)c(/C=C2\C=Nc3ccccc32)s1	POLH inh 40µM
Cc1cc(C)c(NC(=O)Cn2cc(S(=O)(=O)Cc3ccccc3F)c3ccccc32)c(C)c1	none (no result: WRN inhibitor)
N=C1/C(=C\c2ccc(OC(=O)c3ccco3)cc2)C(=O)N=C2SC=NN12	WRN inhibitor inconclusive
COCCCn1c(=N)c(C(=O)NCc2ccco2)cc2c(=O)n3ccccc3nc21	Pol iota inh 79.4µM (no result: WRN inhibitor)
Cc1cccc(C)c1Nc1nnc(SC/C(O)=C(\C#N)c2nc3ccccc3[nH]2)s1	Pol beta inh inconclusive, POLH inh 18µM
Cc1ccccc1NC(=O)Cn1nnc(S(=O)(=O)c2ccc(C(C)(C)C)cc2)c1N	Pol beta inh 31.6µM, Pol iota inh inconclusive
O=C1OC(c2ccc(F)cc2)=C/C1=C\c1ccc([N+](=O)[O-])o1	Pol beta inh 7.1µM (no result: Pol kappa inh, FEN1 inh, Pol iota inh, POLH inh, WRN inhibitor)
Cc1cc2sc3ccccc3c(=O)c2c(C)c1O	Pol beta inh 50.1µM, Pol iota inh inconclusive
OC[C@@H]1OC(O)[C@H](O)[C@H](O)[C@H]1O (stereo not given in full)	none (no result: Pol beta inh, FEN1 inh, Pol iota inh, POLH inh, WRN inhibitor)
COc1ccc(-n2c(C)cc(/C=C3\C(=N)N4N=C(CC(=O)N5CCOCC5)SC4=NC3=O)c2C)cc1	Pol beta inh 0.891µM, Pol kappa inh inconclusive, Pol iota inh 50.1µM, POLH inh 31.6µM
S=C(NCCCCN(Cc1ccc(Cl)cc1)c1ccc(Br)cn1)NCCCc1cnc[nH]1	Pol iota inh inconclusive (no result: Pol beta inh, POLH inh, WRN inhibitor)
Cc1ccc(-c2cc(C3C4C=CCC(C)C4C(=O)N3Cc3ccccc3)ccc2F)cc1 (stereo not given)	Pol iota inh inconclusive (no result: Pol beta inh, POLH inh, WRN inhibitor)
CCN(CC)CCN(C)c1ccc(/C=C/c2ccnc3ccccc23)cc1	none (no result: Pol beta inh, POLH inh, WRN inhibitor)
CC1=CC2=NC(=O)/C(=C\c3cccn3CCOc3ccccc3C)C(=N)N2O1	Pol iota inh inconclusive
CCCCCCCCCCCCCCCC[n+]1ccc(C)cc1	FEN1 inh inconclusive (no result: Pol beta inh, POLH inh, WRN inhibitor)
COc1ccc2nc(C)cc(N/N=C/c3ccccc3)c2c1	Pol kappa inh inconclusive, FEN1 inh 35µM, POLH inh inconclusive, WRN inhibitor inconclusive (no result: Pol beta inh)
O=S(=O)(O)CC(S)CS (stereo not given)	none (no result: Pol beta inh, FEN1 inh, Pol iota inh, POLH inh, WRN inhibitor)
Cc1cccc(N2CSC3=C(C#N)C(c4ccc(C)o4)CC(=O)N3C2)c1 (stereo not given)	Pol beta inh 5µM (no result: Pol kappa inh, FEN1 inh, Pol iota inh, POLH inh, WRN inhibitor)
Cc1cc(N2C(=O)C3C4C=CC(C4)C3C2=O)ccc1NC(=O)c1cccs1 (stereo not given)	Pol beta inh 32µM, Pol iota inh inconclusive, POLH inh inconclusive
COc1ccc(/C=C2/SC(=S)N(CC(=O)O)C2=O)cc1OCc1ccc(Cl)cc1	Pol beta inh inconclusive, FEN1 inh inconclusive, POLH inh inconclusive, WRN inhibitor 56.2µM
NS(=O)(=O)c1ccc(NS(=O)(=O)c2ccc(NC(=O)c3ccc(-c4ccccc4)cc3)cc2)cc1	Pol beta inh inconclusive, Pol kappa inh inconclusive, FEN1 inh inconclusive, Pol iota inh 56.2µM, POLH inh inconclusive, WRN inhibitor inconclusive
COc1ccc(CNC(=O)C2CCN(S(=O)(=O)c3ccc4nc5c(c(C(=O)O)c4c3)CC(C)CC5)CC2)cc1 (stereo not given)	Pol beta inh inconclusive, Pol iota inh 89µM, POLH inh inconclusive
O=S1(=O)C2CC3C=CC2(O3)C(O)C(Cc2ccccc2)N1Cc1cccc(C(F)(F)F)c1 (stereo not given)	none (no result: Pol beta inh, POLH inh, WRN inhibitor)
Cc1ccc(C(=O)Nc2ccc(O)c(C(=O)O)c2)o1	Pol beta inh inconclusive, POLH inh 14µM
Nc1c(C(=O)Nc2cccc(F)c2)c2ccccn2c1C(=O)c1ccccc1	none (no result: POLH inh, WRN inhibitor)
Cc1ccc(Cl)cc1NC1=C/C(=N\S(=O)(=O)c2cccs2)c2ccccc2C1=O	Pol iota inh 4µM, POLH inh inconclusive
CCOC(=O)CS(=O)(=O)c1nc(-c2ccc(F)cc2)cc(C(F)(F)F)n1	WRN inhibitor 50µM
COc1cc(C2CC(=O)N(Cc3ccc(F)cc3)c3ccccc3S2)cc(OC)c1OC (stereo not given)	none (no result: WRN inhibitor)
COc1cc(/C=N\NC(=O)c2ccc(-c3ccccc3)cc2)cc(OC)c1O	Pol beta inh 25µM, Pol kappa inh inconclusive, FEN1 inh inconclusive, Pol iota inh 32µM, POLH inh inconclusive
O=C(O)CCCN1C(=O)/C(=C\c2ccccc2OCc2ccccc2)SC1=S	Pol beta inh inconclusive, FEN1 inh inconclusive, Pol iota inh inconclusive, POLH inh 79.4µM, WRN inhibitor inconclusive
O=c1ccc2ccc(O)c(O)c2o1	Pol beta inh 14µM, Pol kappa inh 9.5µM, FEN1 inh 7.5µM, Pol iota inh 24µM, POLH inh inconclusive (no result: WRN inhibitor)
Cc1ccc(S/C=C\C(=O)c2ccccc2)cc1	Pol iota inh 79.4µM
CCc1ccc(NC(=O)Cn2ccn(-c3ccc(OC)cc3)c(=O)c2=O)cc1	Pol beta inh 32µM (no result: WRN inhibitor)

Bioassay records deposited in PubChem BioAssay by National Center for Advancing Translational Sciences (NCATS).
